Screening results deposited in PubChem BioAssay by National Center for Advancing Translational Sciences (NCATS).
Sampled rows, rich in hits. Any-hit rate of the full collection: about 12%.
HP1b chromo inh: blocks HP1-beta chromodomain binding to methylated histone tails; P83916; AlphaScreen HP1-beta / biotin-H3K9me3 peptide binding; Potency, µM (highest dose often 114 µM), without a hit: at the highest dose activity change, negative = inhibition, usual class: inhibitors; actives 0.56% (n = 390,000); also: nearly all actives have a fitted effect of over 70% in size
Target sequence (P83916 whole entry, looked up): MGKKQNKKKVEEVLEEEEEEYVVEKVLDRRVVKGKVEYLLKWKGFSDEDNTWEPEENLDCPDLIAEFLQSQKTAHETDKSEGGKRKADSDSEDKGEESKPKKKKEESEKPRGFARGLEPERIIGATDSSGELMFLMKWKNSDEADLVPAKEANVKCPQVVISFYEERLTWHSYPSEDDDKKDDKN
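AlphaScreen: HP1-beta (50 nM) preformed 30 min with biotin-H3(1-18)K9me3 peptide (50 nM) in PBS pH 7.4, 0.01% Tween-20. Compound added for 30 min at RT, then streptavidin donor/nickel chelate acceptor beads (10 ug/mL) for 30 min.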
L3MBTL1 inh: blocks human L3MBTL1. actives 0.66% (n = 230,000). AID 485360. AlphaScreen L3MBTL1–H3K9me1 peptide binding. Potency, µM (top dose mostly 57.1 µM), for inactives: at the highest dose activity, negative = inhibition, hits mostly inhibitors. Q9Y468; also: % is scaled to controls: 0 for no effect and ±100 for the full control effect; nearly all actives have a fitted effect of over 60% in size
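First, the protein-peptide complex forms for 30 min at room temperature (L3MBTL1 50 nM, biotinylated H3K9me1 peptide 75 nM). Next, compounds are pin-transferred and incubated 30 min. Finally, AlphaScreen beads are added and read after 30 min.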
JMJD2A Tudor inh: JMJD2A Tudor domain (human) inhibition. AlphaScreen JMJD2A-Tudor / H3K4me3 peptide binding. actives 4.4% (n = 390,000). O75164. Potency, µM (top dose mostly 114 µM), for the others: at the top dose activity change, negative = inhibition, usual class: inhibitors; also: % is scaled to controls: 0 for no effect and ±100 for the full control effect; nearly all actives have a fitted effect of over 50% in size
BAZ2B inh: inhibitors of human BAZ2B bromodomain; Potency, µM (highest dose often 114 µM), for the others: top-dose activity change, negative = inhibition, usual class: inhibitors; Q9UIF8; actives 4.4% (n = 360,000); AlphaScreen BAZ2B-H3K14Ac peptide displacement; also: % is scaled to controls: 0 for no effect and ±100 for the full control effect; nearly all actives have a fitted effect of over 60% in size
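AlphaScreen luminescence quantifies BAZ2B engagement of H3K14Ac peptide; the protein and biotinylated peptide are both at 50 nM final, buffer PBS pH 7.4 with 0.01% Tween-20, all steps at room temperature.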
G9a block: inhibitors of human histone lysine methyltransferase G9a. Potency, µM (doses to about 102 µM), for the others: at the highest dose activity, negative = inhibition, hits mostly inhibitors. actives 8.8% (n = 350,000). G9a H3K9 monomethylation, AlphaScreen, 2 h; also: % is scaled to controls: 0 for no effect and ±100 for the full control effect; nearly all actives have a fitted effect of over 75% in size
Target sequence (Q96KQ7 913-1193 limits assumed): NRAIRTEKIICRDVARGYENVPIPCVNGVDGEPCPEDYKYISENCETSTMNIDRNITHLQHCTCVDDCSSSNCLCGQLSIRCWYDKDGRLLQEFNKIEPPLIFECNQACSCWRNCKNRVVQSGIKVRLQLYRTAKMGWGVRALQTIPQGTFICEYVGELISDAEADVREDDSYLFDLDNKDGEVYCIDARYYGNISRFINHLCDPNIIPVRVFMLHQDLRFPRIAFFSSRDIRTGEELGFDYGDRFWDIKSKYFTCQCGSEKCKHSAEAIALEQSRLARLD
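Chemiluminescent proximity detection of H3K9 monomethylation, read after 10 min bead incubation in the dark. Reaction: 20 nM G9a, 500 nM biotin-H3K9 peptide, 20 uM SAM cofactor, 2 h, room temperature, following 15 min enzyme-compound preincubation.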
Sfp inh: Sfp phosphopantetheinyl transferase inhibition | Q9F4F7 | Biochemical Sfp PPTase activity, qHTS | Potency, µM, inactives show largest response in the series, negative = inhibition, most hits filed as inhibitors | AID 1490 | actives 3.5% (n = 310,000);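 also: the enzyme is Sfp with the accession as filed and its product quenches rhodamine fluorescence; 0% = enzyme reaction without inhibitor and -100% = no enzyme wells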
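Reaction rates are the 30-min fluorescence difference (ex 525, em 598 nm) in wells containing 15 nM Sfp, 5 uM rhodamine-CoA and 12.5 uM BHQ-2-YbbR at pH 7.6 with 10 mM MgCl2.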
* hit, by the source's call; ? = inconclusive; . = no result given; ! = not active in a repeat; [ ] = another dose, or the depositor's remark. Calls follow the shape of the dose curve; as a rule, active = well fitted curve in the direction sought with a large enough effect; inconclusive = small, poorly fitted or top-dose-only effect, or another doubt; inactive = no such curve, though single readings can be large; an effect the other way counts as inactive or inconclusive. Potency is read from the fitted curve at half-maximal effect.

SMILES	HP1b chromo inh	L3MBTL1 inh	JMJD2A Tudor inh	BAZ2B inh	G9a block	Sfp inh
O=C(Nc1ccc(S(=O)(=O)N2CCOCC2)cc1)c1c(F)cccc1F	8.2%	.	-0.7%	-33.9%	35.5µM*	-28.3%
CCn1c(=O)n(CC)c2cc(N3CCCC3)c(NC(=O)Nc3cc(C)cc(C)c3)cc21	43.2%	.	-10.0%	-5.0%	3.0%[59 µM]	.
Oc1ccc(/C=C/c2cc(O)cc(O)c2)cc1	14.9%	-11.7%	-27.3%	-26.8%	7.94µM*!	5.7%
Cc1csc(CN(C)C(=O)CC2C(=O)NCCN2Cc2ccc(F)cc2Cl)n1 (stereo unspecified)	41.1%	.	-2.7%	-17.1%	22.4µM*	-21.5%
CCOC(=O)C1=C(C)NC(=O)NC1c1ccco1 (stereo unspecified)	-6.1%	?	?	79.4µM*	-12.7%[12.7 µM]	-4.6%
O=C(CCC(=O)N1CCc2ccccc2C1)NCCc1ccc(Cl)cc1	12.1%	-0.9%	-11.6%	-7.4%	16.8%	6.7%
COc1ccc(CNCc2cc(OC)ccc2OC)cc1	-19.9%	10.8%	28.2µM*	56.2µM*	12.6µM*	-8.8%
CC1CC(C)CN(CC(=O)N2CCOCC2)C1 (stereo unspecified)	-19.6%	1.5%	25.1µM*	50.1µM*	8.91µM*	-8.5%
O=[N+]([O-])c1ccccc1OCCCN1CCc2ccccc2C1	34.2%	-2.0%	-19.9%	-35.4%	?	16.0%
C=C1C2=CC(=O)OC(c3ccoc3)[C@]2(C)CCC1[C@]1(C)C=CC(=O)C(C)(C)C1CC(=O)OC (stereo partly specified)	.	.	.	.	-30.0%[2.33 µM]	-8.8%
CCOc1ccc(CC(=NCCc2ccccc2)C2=C(O)CC(C)(C)CC2=O)cc1OCC	34.0%	-22.5%	-12.9%	-3.8%	70.8µM*	4.1%
CC1=NNC(=O)C1CCC(=O)N/N=C/C(Br)=C/c1ccccc1 (stereo unspecified)	29.3%	-1.8%	-9.0%	4.6%	50.1µM*	-12.8%
CCNC(=O)COn1c(SCC(=O)NCC)nc2ccccc2c1=O	34.8%	-9.4%	5.4%	-0.3%	?	-5.5%
CCOC(=O)c1c(NC(=O)C(Sc2ccccc2)c2ccccc2)sc(C(=O)N(C)C)c1C (stereo unspecified)	9.0%	-11.8%	-31.0%	-5.0%	24.8%[59 µM]	-8.0%
COc1ccccc1NC(=O)c1ccc2nsnc2c1	-4.6%	.	12.6µM*	-0.5%	-6.3%	22.3%
Cc1ccc(C(c2nnnn2C2CCCC2)N2c3ccccc3CC2C)cc1 (stereo unspecified)	25.6%	-7.3%	-17.5%	-10.5%	70.8µM*	9.1%
COc1ccc(NC2SC(=O)N(CC(=O)O)C2=O)cc1 (stereo unspecified)	7.7%	4.2%	79.4µM*	-27.9%	39.8µM*	-5.6%
Cc1ccc2nsnc2c1NC(=O)c1cncc(Br)c1	21.7%	.	-12.6%	3.8%	56.2µM*	-21.0%
Cc1ccc(NC(=O)/C(=C\c2ccco2)NC(=O)c2ccco2)cc1	47.1%	.	?	-1.5%	28.2µM*	-20.1%
COc1cccc(/C=C/C(=O)Nc2ccc3nc(N4CCN(C)CC4)cc(C)c3c2)c1OC	-2.1%	.	?	?	?	.
O=C(Nc1ccc(-c2ccccc2)cc1)c1ccccc1	30.9%	-3.3%[2.29 µM]	10.8%	13.1%	-11.8%[0.501 µM]	3.4%
Cn1ccc(=S)c2ccccc21	-3.3%	.	8.91µM*	.	31.6µM*	35.5µM*
Cc1nnc(SCC2=C(C(=O)O)N3C(=O)C(NC(=O)Cc4ccccc4)C3SC2)s1 (stereo unspecified)	34.9%	-23.2%	-5.7%	?	?	.
COc1ccc(-c2csc(NC(=O)CN3C(=O)NC4(CCCC4)C3=O)n2)cc1	15.0%	4.7%	-3.4%	-5.1%	-28.2%	.
CN1C(=O)CC(Nc2cccc3cccc(N)c23)C1=O (stereo unspecified)	0.8%	-16.1%	?	?	35.5µM*	-63.3%
SMILES	HP1b chromo inh	L3MBTL1 inh	JMJD2A Tudor inh	BAZ2B inh	G9a block	Sfp inh
Cc1noc(C)c1COC(=O)c1ccc(S(=O)(=O)N2CCCCC2)cc1	44.8%	5.9%	11.3%	.	12.5%	-17.2%
CCc1nn(C)c(N)c1C	22.1%	-9.3%	-7.2%	-14.2%	10.5%	-6.2%
CC(=O)NN1C(=O)/C(=C\c2ccc(Cl)cc2)SC1=S	16.0%	7.3%	-5.7%	-2.0%	.	4.0%
COc1cccc(=O)c2c(C)n(-c3cc(C)cc(C)c3)c(C)c12	-11.8%	-11.6%	?	?	?	-23.8%
Cc1ccc(NC(=O)CN2CCC(Cc3ccccc3)CC2)cc1S(=O)(=O)N(C)C	?	-17.6%	17.8µM*	39.8µM*	8.91µM*	-30.0%
Cc1cc(NC(=O)CCCN2C(=O)/C(=C\c3cccs3)SC2=S)no1	3.5%	0.5%	-10.8%	-3.8%	-7.9%	-0.1%
Cc1cccc(C)c1OCc1cc(=O)n2c3c(sc2n1)CCCC3	83.5%	.	38.4%	22.2%	21.1%[59 µM]	.
C/C(O)=C(/C#N)c1nc2ccccc2[nH]1	34.0%	-0.4%	-28.7%	?	10µM*	10.5%
Cn1c(C(=O)NCCCN2CCN(c3ccccc3F)CC2)cc2c(=O)n(C)c3ccccc3c21	13.3%	.	?	-13.9%	50.1µM*	-7.9%
Nc1nc(NC(=O)c2cccnc2)nn1-c1ccccc1	8.0%	-10.9%	11.2µM*	79.4µM*	14.1µM*	1.7%
NNC(=O)CN1CCCc2ccccc21	-12.3%	-9.5%	3.0%[11.4 µM]	-18.7%	2.7%	9.7%
CN(C)c1ccc(C(c2ccc(N(C)C)cc2)C(O)c2ccccc2)cc1 (stereo unspecified)	?	.	22.4µM*	.	.	.
COc1ccc(N2CCN(C(=O)CCCNC(=O)Cn3cnc4sc(C)c(C)c4c3=O)CC2)cc1	16.3%	.	-17.2%	-2.9%	50.1µM*	9.6%
CCOCCCNC(=S)N(CCN(C)C)Cc1cc2cc3c(cc2[nH]c1=O)OCCO3	43.6%	-2.0%	-6.6%	-34.3%	50.1µM*	-25.3%
CCOC(=O)c1sc(Nc2ccc(Br)cc2)nc1C	8.9%	5.8%	56.2µM*	-25.6%	?	-2.8%
CCOC(=O)c1nn(-c2ccc(OC)cc2)c(=O)c2c(NC(=O)Cc3ccccc3)scc12	.	.	-12.3%	.	.	.
CCN(CC)c1ccc(NC(=O)c2ccc3c(c2)c(C)c(C)n3C)cc1	35.5µM*	.	17.8µM*	11.2µM*	3.16µM*	-11.0%
CCn1cnc2c(Nc3cc(F)cc(F)c3)nc(C(=O)COc3c(F)c(F)cc(F)c3F)nc21	.	.	-16.4%	.	.	.
CC(C)NC(=O)c1ccc2c(=O)n(C3CCCC3)c(=S)[nH]c2c1	15.3%	5.8%	-11.2%	7.6%	24.4%[59 µM]	-2.8%
